Growth data for 8 molecules are collected here from PubChem BioAssay (NCI).

Holding throughout (assay): NCI-60 one-dose screen, 48 h (100 = growth as untreated, 0 = no growth, -100 = all killed)
Assay [1] concerns K-562 leukemia. Particulars: 10 µM unless noted.
Assay [2] deals with MDA-MB-231 breast. The note with it: 10 µM unless noted.
The test system of assay [3] is RXF 393 renal. The note with it: 10 µM unless noted.
The subject of assay [4] is SF-268 CNS. The note with it: 10 µM unless noted.
For assay [5], the system named is SF-295 CNS. Particulars: 10 µM unless noted.
Assay [6] deals with SF-539 CNS. Particulars: 10 µM unless noted.
For assay [7], the system named is UACC-257 melanoma. The note with it: 10 µM unless noted.
In assay [8] the test system is M14 melanoma. Particulars: 10 µM unless noted.
Assay [9] has as its system HCT-15 colon. The note with it: 10 µM unless noted.
Assay [10] relates to HT29 colon. The note with it: 10 µM unless noted.
Assay [11] deals with SNB-75 CNS. Particulars: 10 µM unless noted.
Assay [12] concerns SNB-19 CNS. The note with it: 10 µM unless noted.
Assay [13] deals with U251 CNS. The note with it: 10 µM unless noted.
For assay [14], the system named is PC-3 prostate. Particulars: 10 µM unless noted.
The subject of assay [15] is SK-MEL-5 melanoma. The note with it: 10 µM unless noted.
In assay [16] the test system is UACC-62 melanoma. The note with it: 10 µM unless noted.
Assay [17] concerns LOX IMVI melanoma. The note with it: 10 µM unless noted.
Assay [18] deals with SK-MEL-28 melanoma. The note with it: 10 µM.
The test system of assay [19] is SK-MEL-2 melanoma. Particulars: 10 µM unless noted.
Assay [20] concerns MALME-3M melanoma. The note with it: 10 µM unless noted.

Structures are written as SMILES. This is part of a sample that, as a whole, favours compounds with a hit. Of some 83,000 tested, about 20% had one in any assay.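 Each cell line was grown in a 96-well plate and treated with one concentration of compound for 48 hours. Values below 10 were considered active.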 A number with no mark means an inactive call. The source made the active and inactive calls.

Regarding `COc1ccc(C2c3ccc4ccccc4c3Oc3ncn(CCCn4ccnc4)c(=N)c32)cc1OC` (centres undefined), the growth in [1] is 15.6%; in assay [2] it was 69.2%; in [3], 73.2%; in assay [4] it was 89.5%; in assay [5], -7.39% (active); in [6], 67.8%. Also, the growth in [7] is 72.4%; in [8] it was 49.6%; in assay [9], 68.5%; in assay [10] it was 20.7%; in [11], 84.4%; in assay [12] it was 79.2%. Besides, the growth in assay [13] is 61%; in assay [14] it was 52.6%; in [15], 63.7%; in assay [16] it was 69.1%; in assay [17] it was 35.9%; in assay [18], 68.2%. Besides, in assay [19], the growth was 81.4%.

On to `CCCCc1c(CCC)c(=N)c2ccccc2n1C`, for which the growth was 8.23% (active) in [1]; 43.2% in assay [2]; 90.9% in assay [3]; 81.4% in assay [4]; 9.89% (active) in assay [5]; 74.1% in [6]. The growth is 30.8% in assay [7]; 55.3% in assay [8]; 44.5% in assay [9]; 26.6% in assay [10]; 96.8% in assay [11]; 111% in assay [12]. Besides, the growth in assay [13] is 59.3%; in [14] it was 77.2%; in assay [15], 78%; in assay [16], 97.9%; in assay [17] it was 59%; in [18], 72.2%.

For the molecule `CCOc1c(Br)cc(C2C(C(=O)OC)=CN(C)C=C2C(=O)OC)cc1OC`, the growth was 8.68% (active) in assay [1]; 49.4% in [2]; 64.2% in assay [3]; 68.1% in assay [4]; 24% in assay [5]; 94.2% in assay [6]. The growth in [9] was 41%; in assay [10], 6.47% (active); in assay [11] it was 47.3%; in [12], 89%; in assay [13], 51%; in assay [14], 60.7%. Moreover, the growth in assay [15] was 19.6%; in assay [16], 71.3%; in assay [17], 54.9%; in assay [19], 65.7%.

Consider `Clc1ccc(Nc2scc3[n+]2CCC3)cc1`, for which the growth in assay [20] is 95.9%; in assay [2], 95.9%; in [4], 93.2%; in assay [5] it was 94.5%; in [6] it was 97.1%; in assay [7], 94%. For the same molecule, the growth in assay [8] was 103%; in assay [9], 93.4%; in assay [10] it was 106%; in assay [11], 94.3%; in assay [12], 98.4%; in assay [13], 98%. Moreover, the growth in assay [14] is 89.2%; in assay [16], 87.3%; in assay [17] it was 102%; in assay [18] it was 100%; in [19], 106%.

As to `COc1ccc(-c2c(-c3ccc(OC)c(O)c3)cnc3ncnn23)cc1`, the growth in assay [20] is 111%; in assay [2] it was 102%; in [4], 101%; in assay [5] it was 102%; in assay [6], 98.6%; in assay [7], 105%. Also, the growth was 106% in assay [8]; 100% in assay [9]; 108% in assay [10]; 99.6% in assay [11]; 102% in [12]; 102% in assay [13]. In addition, the growth in assay [14] was 105%; in [16], 99%; in [17], 99.8%; in [18] it was 114%; in [19] it was 107%.

In the case of `O=C(Nc1ccc(-c2nc3ccc(NC(=O)c4ccc(Cl)cc4)cc3[nH]2)cc1)c1ccc(Cl)cc1`, the growth in [1] is -1.36% (active); in assay [2] it was -0.679% (active); in [3], -49% (active); in [4], 43.7%; in assay [5] it was -68% (active); in assay [6] it was -68.2% (active). The growth in assay [7] was -15.8% (active); in assay [8] it was 2.14% (active); in assay [9] it was 32.1%; in assay [10] it was -58.1% (active); in assay [11] it was -31.6% (active); in assay [12], 35.2%. Further, the growth in [13] is 2.01% (active); in assay [14] it was 38.3%; in assay [15] it was 9.75% (active); in assay [16], 0.642% (active); in [17], -49.6% (active); in assay [18], 7.47% (active). Besides, the growth in [19] was -33.9% (active).

As for `CC(C)CCOc1ccc(-c2n[nH]c(C(F)(F)F)c2-c2cncc(C#N)c2)c(O)c1`, the growth in assay [20] is -0.801% (active); in [2], 1.43% (active); in [4], 21.9%; in assay [5], 0.826% (active); in assay [6], 25.2%; in assay [7] it was -14% (active). In addition, the growth in assay [8] is 22.5%; in [9] it was 12%; in assay [10], 48.9%; in assay [11], 30.1%; in assay [12] it was 13.1%; in [13] it was 2.85% (active). The growth in assay [14] was 1.74% (active); in assay [16] it was 17.5%; in assay [17], 5.15% (active); in assay [18], 33.7%; in assay [19], -13.8% (active).

`COc1ccc(-c2nocc2-c2cccs2)cc1`: the growth in assay [20] is 106%; in assay [2] it was 92.8%; in assay [4], 101%; in assay [5], 95.1%; in assay [6] it was 101%; in assay [7] it was 118%. Besides, the growth in assay [8] is 111%; in assay [9], 99.1%; in assay [10], 114%; in assay [11], 89.4%; in assay [12], 102%; in [13], 110%. For the same molecule, the growth in [14] was 101%; in assay [17], 108%; in [18], 103%; in assay [19], 103%.
